Source: PubChem BioAssay (EPA / NIEHS)
Results filed as inconclusive are left out. Calls of active or inactive are those of the source. Rule for the calls, unless noted: active = hit-call score of the fitted dose curve at least 0.9, where 1 is the maximum; inactive = score below 0.9.

Assays:
[1] = biological target: Oxysterols receptor LXR-beta (Homo sapiens) (UniProt P55055); assay: ATG_LXRb_TRANS: Attagene TRANS-FACTORIAL HepG2 Assay for human Liver X Receptor beta (LXRb) (AID 2282981; active = hit-call score of the fitted dose curve at least 0.9, where 1 is the maximum); conditions: HepG2 Attagene TRANS GAL4-LXRb reporter, mRNA
Oxysterols receptor LXR-beta (Homo sapiens), sequence (P55055 whole entry, looked up, the tested form may be a part): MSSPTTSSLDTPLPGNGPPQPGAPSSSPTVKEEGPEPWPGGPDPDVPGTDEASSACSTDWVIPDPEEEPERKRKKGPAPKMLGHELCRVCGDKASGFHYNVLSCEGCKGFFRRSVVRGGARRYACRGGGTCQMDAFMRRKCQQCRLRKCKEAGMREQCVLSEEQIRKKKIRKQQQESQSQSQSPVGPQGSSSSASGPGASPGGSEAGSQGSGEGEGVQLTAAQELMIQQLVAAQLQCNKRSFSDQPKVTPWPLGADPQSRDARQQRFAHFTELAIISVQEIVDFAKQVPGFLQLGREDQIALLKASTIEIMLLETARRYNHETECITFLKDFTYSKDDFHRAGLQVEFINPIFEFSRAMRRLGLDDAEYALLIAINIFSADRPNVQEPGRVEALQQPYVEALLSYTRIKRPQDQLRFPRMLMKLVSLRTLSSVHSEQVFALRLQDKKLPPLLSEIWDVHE
Method in brief: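 Transient transfection HepG2 (multiplexed RTUs, GAL4-UAS); NR-Gal4 chimera; 24 h exposure; RNA → RT-PCR → 6-FAM primer extension → HpaI → CE; increase vs DMSO.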

[2] = biological target: Hepatocyte nuclear factor 4-alpha (Homo sapiens) (UniProt P41235); assay: ATG_HNF4a_TRANS: Attagene TRANS-FACTORIAL HepG2 Assay for human Hepatocyte Nuclear Factor 4 alpha (HNF4a) (AID 2282982; active = hit-call score of the fitted dose curve at least 0.9, where 1 is the maximum); conditions: HepG2 HNF4a transactivation reporter, mRNA readout
Hepatocyte nuclear factor 4-alpha (Homo sapiens), sequence (P41235 whole entry, looked up, the tested form may be a part): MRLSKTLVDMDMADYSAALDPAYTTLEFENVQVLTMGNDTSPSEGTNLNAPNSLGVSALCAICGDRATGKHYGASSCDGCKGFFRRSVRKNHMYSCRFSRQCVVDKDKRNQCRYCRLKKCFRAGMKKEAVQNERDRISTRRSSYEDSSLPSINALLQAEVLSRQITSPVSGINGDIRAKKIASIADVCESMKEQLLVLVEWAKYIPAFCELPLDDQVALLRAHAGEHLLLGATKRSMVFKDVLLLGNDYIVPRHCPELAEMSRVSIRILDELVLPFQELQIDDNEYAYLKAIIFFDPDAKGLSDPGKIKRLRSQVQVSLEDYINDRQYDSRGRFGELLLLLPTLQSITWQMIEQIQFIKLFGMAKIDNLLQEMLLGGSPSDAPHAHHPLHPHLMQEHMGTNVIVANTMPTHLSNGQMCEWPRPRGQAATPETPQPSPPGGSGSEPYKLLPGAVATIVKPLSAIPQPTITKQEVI
Method in brief: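 Readout is fluorescent reporter-transcript fragments resolved by capillary electrophoresis after RT-PCR from HepG2 cells dosed for 24 h. Cells carried transfected GAL4-UAS reporter constructs measuring exogenous NR-GAL4 chimera activity; DMSO served as baseline.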

[3] = ATG_M_32_TRANS: Attagene TRANS-FACTORIAL HepG2 Assay for M32 Transcription Factor (Internal Marker) (AID 2282984; active = hit-call score of the fitted dose curve at least 0.9, where 1 is the maximum;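 note: transcript level of a background control reporter unit measured by RT-PCR and capillary electrophoresis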); conditions: HepG2 Attagene TRANS M32 internal marker reporter
Method in brief: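 Measures reporter mRNA induction in human HepG2 liver cells after 24 h chemical treatment. Transcripts from transiently transfected GAL4-UAS reporter units are amplified, fluorescently labelled and sized by capillary electrophoresis; gain of signal relative to DMSO.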

[4] = biological target: Transcriptional activator Myb (Homo sapiens) (UniProt P10242); assay: ATG_Myb_CIS: Attagene CIS-FACTORIAL HepG2 Assay for human Myeloblastosis (Myb) Proto-Oncogene Transcription Factor (AID 2282986); conditions: HepG2 Attagene CIS-FACTORIAL Myb reporter transcription; actives raise or lower the signal
Transcriptional activator Myb (Homo sapiens), sequence (P10242 whole entry, looked up): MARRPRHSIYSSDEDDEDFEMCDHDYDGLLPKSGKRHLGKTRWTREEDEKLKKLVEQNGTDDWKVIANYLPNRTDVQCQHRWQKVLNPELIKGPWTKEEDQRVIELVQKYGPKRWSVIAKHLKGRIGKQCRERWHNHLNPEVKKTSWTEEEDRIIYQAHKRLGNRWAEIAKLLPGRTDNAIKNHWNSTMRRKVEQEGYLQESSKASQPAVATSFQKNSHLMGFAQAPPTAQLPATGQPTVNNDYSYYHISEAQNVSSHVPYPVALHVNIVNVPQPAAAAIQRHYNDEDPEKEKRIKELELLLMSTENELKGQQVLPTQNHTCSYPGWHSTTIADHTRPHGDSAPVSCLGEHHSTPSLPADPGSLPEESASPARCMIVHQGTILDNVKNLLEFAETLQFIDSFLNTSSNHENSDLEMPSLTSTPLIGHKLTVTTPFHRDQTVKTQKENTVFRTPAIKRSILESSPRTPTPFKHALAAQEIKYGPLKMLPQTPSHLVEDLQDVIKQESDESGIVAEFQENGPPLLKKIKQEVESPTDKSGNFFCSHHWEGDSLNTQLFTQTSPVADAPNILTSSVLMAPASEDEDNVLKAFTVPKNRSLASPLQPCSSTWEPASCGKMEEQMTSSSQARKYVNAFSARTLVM
Method in brief: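 HepG2, transient MRTU transfection (cis-element promoters, endogenous TF activity), 24 h compound exposure. Readout: reporter mRNA via RT-PCR, 6-FAM labeling, HpaI digest, capillary electrophoresis. Gain/loss fit vs DMSO.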

[5] = biological target: Nuclear respiratory factor 1 (Homo sapiens) (UniProt Q16656); assay: ATG_NRF1_CIS: Attagene CIS-FACTORIAL HepG2 Assay for human Nuclear Respiratory Factor 1 (NRF1) Orphan Gene (AID 2282987); conditions: HepG2 NRF1 cis-element reporter, Attagene multiplex; actives raise or lower the signal
Nuclear respiratory factor 1 (Homo sapiens), sequence (Q16656 whole entry, looked up): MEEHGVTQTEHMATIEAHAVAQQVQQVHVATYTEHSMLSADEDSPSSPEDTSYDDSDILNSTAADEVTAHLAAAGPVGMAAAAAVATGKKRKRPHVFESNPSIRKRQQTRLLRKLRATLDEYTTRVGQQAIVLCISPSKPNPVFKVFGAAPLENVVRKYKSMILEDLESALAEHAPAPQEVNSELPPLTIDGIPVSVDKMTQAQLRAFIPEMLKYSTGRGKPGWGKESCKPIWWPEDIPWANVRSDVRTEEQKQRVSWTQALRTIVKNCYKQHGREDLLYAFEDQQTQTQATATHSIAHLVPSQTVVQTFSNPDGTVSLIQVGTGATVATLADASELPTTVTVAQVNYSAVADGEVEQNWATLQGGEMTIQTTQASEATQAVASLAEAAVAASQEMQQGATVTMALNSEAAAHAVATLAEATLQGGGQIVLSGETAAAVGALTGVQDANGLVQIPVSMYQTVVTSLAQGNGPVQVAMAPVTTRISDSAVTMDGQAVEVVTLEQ
Method in brief: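 Endogenous NRF1-driven reporter transcription measured in transiently transfected human HepG2 liver cells. Readout: reporter mRNA by RT-PCR and capillary electrophoresis with fluorescence detection, 24 h post-dosing. Gain or loss of signal fitted relative to DMSO baseline.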

[6] = ATG_NFI_CIS: Attagene CIS-FACTORIAL HepG2 Assay for human Nuclear Factor I (NFI) (AID 2282989); conditions: HepG2 cis-regulatory reporter, NFI response element transcription; actives raise or lower the signal
Method in brief: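 Endogenous TF activity in HepG2 cells transiently transfected with cis-element-driven multiplexed reporter units, read 24 h after dosing. Reporter mRNA quantified by RT-PCR, 6-FAM labelling, HpaI digestion and capillary electrophoresis; bidirectional fit versus DMSO.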

[7] = biological target: Myc proto-oncogene protein (Homo sapiens) (UniProt P01106); assay: ATG_Myc_CIS: Attagene CIS-FACTORIAL HepG2 Assay for human Myelocytomatosis (Myc) Proto-Oncogene Transcription Factor (AID 2282990); conditions: HepG2, Attagene cis-reporter transcription factor activity; actives raise or lower the signal
Myc proto-oncogene protein (Homo sapiens), sequence (P01106 whole entry, looked up): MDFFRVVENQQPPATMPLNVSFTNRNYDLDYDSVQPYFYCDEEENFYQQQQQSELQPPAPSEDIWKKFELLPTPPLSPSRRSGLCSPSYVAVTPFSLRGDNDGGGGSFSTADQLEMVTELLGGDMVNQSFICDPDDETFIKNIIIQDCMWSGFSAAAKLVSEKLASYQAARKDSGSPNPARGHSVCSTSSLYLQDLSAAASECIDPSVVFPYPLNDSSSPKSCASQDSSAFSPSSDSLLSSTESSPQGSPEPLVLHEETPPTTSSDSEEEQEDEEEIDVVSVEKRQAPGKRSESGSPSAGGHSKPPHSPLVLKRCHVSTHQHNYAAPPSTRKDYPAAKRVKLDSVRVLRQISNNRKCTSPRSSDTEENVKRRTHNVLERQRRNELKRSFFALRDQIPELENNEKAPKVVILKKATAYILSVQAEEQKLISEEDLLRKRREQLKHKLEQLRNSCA
Method in brief: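 HepG2, transient MRTU transfection (cis promoters, endogenous TFs); 24 h dosing; TriZol RNA → oligo(dT) RT → PCR → 6-FAM primer extension → HpaI cut → CE. Bidirectional fit vs DMSO.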

[8] = ATG_NF_kB_CIS: Attagene CIS-FACTORIAL HepG2 Assay for human Nuclear Factor Kappa B (NF-kB) (AID 2282991); conditions: HepG2 Attagene cis-factorial NF-kB reporter mRNA; actives raise or lower the signal
Method in brief: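 Read-out: reporter transcript levels quantified by RT-PCR plus capillary electrophoresis of 6-FAM-labelled, HpaI-cut fragments. Transfected HepG2 cells, 24 h compound exposure, endogenous NF-kB-driven cis element; gain or loss scored versus DMSO.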

[9] = ATG_NRF2_ARE_CIS: Attagene CIS-FACTORIAL HepG2 Assay for human Nuclear Factor Erythroid 2 Related Factor 2 (NFR2) response to Antioxidant Response Elements (ARE) (AID 2282992); conditions: HepG2 Attagene ARE/NRF2 reporter, transcription factor activity; actives raise or lower the signal
Method in brief: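 Multiplexed reporter mRNA profiling in HepG2 after a 24 h chemical exposure. Curves fitted in both directions relative to DMSO negative control.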

[10] = ATG_Oct_MLP_CIS: Attagene CIS-FACTORIAL HepG2 Assay for human Octamer-Binding Transcription Factor (Oct) (AID 2282993); conditions: HepG2 Attagene cis-factorial Oct reporter, mRNA; actives raise or lower the signal
Method in brief: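 HepG2 cells transiently transfected with cis-element-driven reporter transcription units (endogenous TF activity); 24 h compound exposure. Reporter mRNA quantified by RT-PCR, 6-FAM labelling, HpaI digestion and capillary electrophoresis; bidirectional fit versus DMSO baseline.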

[11] = biological target: Oxysterols receptor LXR-alpha (Homo sapiens) (UniProt Q13133); assay: ATG_LXRa_TRANS: Attagene TRANS-FACTORIAL HepG2 Assay for human Liver X Receptor alpha (LXRa) (AID 2282980; active = hit-call score of the fitted dose curve at least 0.9, where 1 is the maximum); conditions: HepG2 Attagene TRANS reporter, LXRa transactivation
Oxysterols receptor LXR-alpha (Homo sapiens), sequence (Q13133 whole entry, looked up): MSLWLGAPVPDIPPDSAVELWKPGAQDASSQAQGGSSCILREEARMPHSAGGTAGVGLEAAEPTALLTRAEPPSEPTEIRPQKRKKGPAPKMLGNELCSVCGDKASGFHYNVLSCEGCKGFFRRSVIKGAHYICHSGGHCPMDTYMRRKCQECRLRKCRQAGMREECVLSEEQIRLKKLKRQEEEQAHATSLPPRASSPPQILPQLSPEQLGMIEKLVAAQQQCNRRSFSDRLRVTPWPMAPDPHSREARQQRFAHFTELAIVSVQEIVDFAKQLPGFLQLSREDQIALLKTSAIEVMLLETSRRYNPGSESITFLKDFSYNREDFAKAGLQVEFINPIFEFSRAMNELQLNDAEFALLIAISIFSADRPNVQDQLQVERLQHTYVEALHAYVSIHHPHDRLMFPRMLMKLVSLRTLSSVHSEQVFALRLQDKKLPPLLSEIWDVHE
Method in brief: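 Transient HepG2 transfectants, 24 h dosing, RT-PCR/CE mRNA reporter quantitation; gain-of-signal vs DMSO.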

[12] = biological target: Nuclear receptor subfamily 4 group A member 2 (Homo sapiens) (UniProt P43354); assay: ATG_NURR1_TRANS: Attagene TRANS-FACTORIAL HepG2 Assay for human Nuclear Receptor Related Protein 1 (NURR1) (AID 2282985; active = hit-call score of the fitted dose curve at least 0.9, where 1 is the maximum); conditions: HepG2 Attagene TRANS reporter, mRNA readout
Nuclear receptor subfamily 4 group A member 2 (Homo sapiens), sequence (P43354 whole entry, looked up, the tested form may be a part): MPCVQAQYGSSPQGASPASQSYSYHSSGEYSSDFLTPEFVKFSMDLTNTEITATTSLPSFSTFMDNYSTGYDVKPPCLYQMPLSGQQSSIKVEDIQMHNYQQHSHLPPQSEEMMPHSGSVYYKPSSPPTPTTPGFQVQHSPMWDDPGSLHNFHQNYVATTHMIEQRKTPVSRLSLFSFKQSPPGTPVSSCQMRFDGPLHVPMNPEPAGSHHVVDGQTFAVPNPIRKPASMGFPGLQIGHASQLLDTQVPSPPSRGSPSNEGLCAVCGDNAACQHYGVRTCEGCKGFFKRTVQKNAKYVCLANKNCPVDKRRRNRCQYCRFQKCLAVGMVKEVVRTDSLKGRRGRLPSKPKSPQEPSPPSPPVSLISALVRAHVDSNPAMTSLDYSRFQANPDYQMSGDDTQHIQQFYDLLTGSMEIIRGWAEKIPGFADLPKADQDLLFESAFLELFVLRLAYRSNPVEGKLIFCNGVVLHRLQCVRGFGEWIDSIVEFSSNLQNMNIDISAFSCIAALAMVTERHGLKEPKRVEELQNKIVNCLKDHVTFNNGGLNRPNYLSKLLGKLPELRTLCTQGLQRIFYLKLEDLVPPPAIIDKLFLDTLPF
Method in brief: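 Transient transfection of HepG2, human liver cells, with multiple GAL4-UAS reporter transcription units. Cells dosed 24 h, RNA isolated, reverse-transcribed, PCR-amplified, FAM-labelled, HpaI-digested, sized by capillary electrophoresis. DMSO served as negative control.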

[13] = biological target: Cellular tumor antigen p53 (Homo sapiens) (UniProt P04637); assay: ATG_p53_CIS: Attagene CIS-FACTORIAL HepG2 Assay for human p53 Transcription Factor (AID 2282994); conditions: HepG2 p53 cis-element reporter, Attagene mRNA; actives raise or lower the signal
Cellular tumor antigen p53 (Homo sapiens), sequence (P04637 whole entry, looked up): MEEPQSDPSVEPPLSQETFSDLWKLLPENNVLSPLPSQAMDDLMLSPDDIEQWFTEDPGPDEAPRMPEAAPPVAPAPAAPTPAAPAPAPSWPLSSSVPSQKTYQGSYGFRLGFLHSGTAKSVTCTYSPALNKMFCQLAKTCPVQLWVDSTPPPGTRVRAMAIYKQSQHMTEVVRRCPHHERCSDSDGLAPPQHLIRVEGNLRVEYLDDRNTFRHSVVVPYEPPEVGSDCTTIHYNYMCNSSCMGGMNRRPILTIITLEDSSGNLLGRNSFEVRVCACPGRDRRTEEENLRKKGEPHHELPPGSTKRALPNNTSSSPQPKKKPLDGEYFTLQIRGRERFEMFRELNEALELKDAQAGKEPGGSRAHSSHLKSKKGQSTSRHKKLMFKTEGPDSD
Method in brief: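 Multiplexed reporter mRNA assay in human HepG2 liver cells; cis-regulated units report endogenous factor activity. Values come from bidirectional curve fitting against DMSO negative control after 24 h treatment.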

[14] = ATG_M_06_TRANS: Attagene TRANS-FACTORIAL HepG2 Assay for M06 Transcription Factor (Internal Marker) (AID 2282983; active = hit-call score of the fitted dose curve at least 0.9, where 1 is the maximum); conditions: HepG2 Attagene TRANS M06 internal marker reporter
Method in brief: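 Measured by capillary electrophoresis of fluorescently labelled RT-PCR products, this endpoint reflects reporter mRNA in HepG2 cells harbouring exogenous NR-GAL4 reporter constructs after 24 h exposure, with DMSO as baseline.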

[15] = BSK_3C_uPAR: BioMAP Diversity Plus: 3C Assay for Urokinase-type plasminogen activator receptor (uPAR) Biomarker Activity (AID 2282998); conditions: BioMAP 3C HUVEC, uPAR biomarker ELISA; actives raise or lower the signal
Method in brief: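 Primary human umbilical vein endothelial cells, 3C system; surface uPAR measured by ELISA 24 h after dosing. Cytotoxicity via SRB total protein in parallel cultures; bidirectional fit against DMSO.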

[16] = BSK_3C_VCAM1: BioMAP Diversity Plus: 3C Assay for Vascular cell adhesion molecule 1 (VCAM1) Biomarker Activity (AID 2282999); conditions: BioMAP 3C HUVEC, VCAM1 ELISA, cytokine-stimulated; actives raise or lower the signal
Method in brief: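 Endothelial cells from human umbilical vein are treated with test chemical. At 24 h, VCAM-1 is measured by ELISA, and responses in either direction are fitted relative to DMSO.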

SMILES | outcome [1] | outcome [2] | outcome [3] | outcome [4] | outcome [5] | outcome [6] | outcome [7] | outcome [8] | outcome [9] | outcome [10] | outcome [11] | outcome [12] | outcome [13] | outcome [14] | AC50 [9] | outcome [15] | outcome [16]
CCCCOCC(C)OCC(C)O (configuration not stated) | inactive | inactive | inactive | inactive | inactive | inactive | inactive | inactive | inactive | inactive | – | – | – | – | – | – | –
O=S(=O)(O)CCCN1CCOCC1 | – | – | – | inactive | inactive | inactive | inactive | – | inactive | inactive | inactive | inactive | inactive | – | – | – | –
c1ccc2scnc2c1 | inactive | – | – | inactive | inactive | inactive | inactive | inactive | – | inactive | – | – | inactive | inactive | 42.1 µM (active) | – | –
CCCCCC1C(=O)CCC1CC(=O)OC (configuration not stated) | inactive | – | – | – | inactive | inactive | inactive | – | inactive | inactive | – | inactive | inactive | inactive | – | – | –
CCCCN(CCCC)CCCCCCN(CCCC)CCCC | inactive | – | inactive | inactive | inactive | inactive | inactive | – | inactive | inactive | – | – | inactive | – | – | – | –
CCOC(=O)C=Cc1ccccc1 | – | – | inactive | – | inactive | inactive | inactive | inactive | – | inactive | inactive | – | inactive | – | 42.3 µM (active) | inactive | inactive
O=[N+]([O-])c1cc(N(CCO)CCO)ccc1NCCO | – | inactive | inactive | inactive | inactive | inactive | inactive | inactive | inactive | inactive | – | – | inactive | inactive | – | – | –
CC1=CCC(C(C)C)=CC1 | inactive | – | – | inactive | inactive | inactive | inactive | – | inactive | inactive | – | inactive | inactive | – | – | – | –
CCOC(=O)CC1(C)OCC(C)O1 (configuration not stated) | inactive | – | – | inactive | inactive | inactive | inactive | inactive | inactive | inactive | – | – | inactive | inactive | – | – | –
C[N+](C)(C)CCO | inactive | – | – | – | inactive | inactive | inactive | – | – | inactive | – | – | – | – | 101 µM (active) | – | –
NCCN1CCNCC1 | inactive | – | inactive | – | inactive | inactive | inactive | inactive | inactive | inactive | – | inactive | inactive | inactive | – | – | –
CC1(C)CC(=O)CC(C)(C)N1 | inactive | – | – | inactive | inactive | inactive | inactive | inactive | inactive | inactive | – | inactive | inactive | – | – | – | –
c1ccc(Cc2ccccc2)cc1 | inactive | inactive | inactive | inactive | inactive | inactive | inactive | inactive | inactive | inactive | – | inactive | inactive | inactive | – | – | –
CC(=O)c1cccnc1 | inactive | – | inactive | – | inactive | inactive | inactive | inactive | inactive | inactive | – | – | inactive | – | – | – | –
